Most compounds without a hit are left out; they make up all but 12% or so of the library.
Sfp inh – qHTS Assay for Inhibitors of Bacillus subtilis Sfp phosphopantetheinyl transferase (PPTase); AID 1490, 2009; actives 3.5% (n = 310,000); Biochemical Sfp PPTase activity, qHTS; Potency, µM, most hits filed as inhibitors;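 also: the enzyme is Sfp with the accession as filed and its product quenches rhodamine fluorescence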
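Step 1, compound plus 15 nM Sfp-PPTase, 15 min, room temperature. Step 2, add rhodamine-CoA (5 uM) and BHQ-2-YbbR (12.5 uM). Step 3, read 525/598 nm fluorescence at 0 and 30 min.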
G9a inh – qHTS Assay for Inhibitors of Histone Lysine Methyltransferase G9a; Histone-lysine N-methyltransferase EHMT2 (Homo sapiens), Q96KQ7; G9a H3K9 monomethylation, AlphaScreen, 2 h; Potency, µM (highest dose often 102 µM), most hits filed as inhibitors; actives 8.8% (n = 350,000); also: nearly all actives have a fitted effect of over 75% in size
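Compounds were preincubated with 20 nM G9a for 15 min, after which biotinylated H3K9 peptide (500 nM) and SAM (20 uM) started a 2 h room-temperature reaction. Monomethylated product was quantified by antibody-based AlphaScreen chemiluminescence.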
JMJD2A Tudor inh – qHTS Assay for Inhibitors of JMJD2A-Tudor Domain; Lysine-specific demethylase 4A (Homo sapiens), O75164; AlphaScreen JMJD2A-Tudor / H3K4me3 peptide binding; actives 4.4% (n = 390,000); Potency, µM (titrated, usually from 114 µM), actives largely listed as inhibitors; also: nearly all actives have a fitted effect of over 50% in size
BAZ2B inh – qHTS Assay for Inhibitors of BAZ2B. Potency, µM (doses to about 114 µM), hits mostly inhibitors. AID 504333, 2011. actives 4.4% (n = 360,000). AlphaScreen BAZ2B-H3K14Ac peptide displacement; also: nearly all actives have a fitted effect of over 60% in size
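Inhibition is scored as reduced AlphaScreen emission. The BAZ2B/b-H3(5-23)K14Ac complex (50 nM each) in PBS pH 7.4, 0.01% Tween-20 meets compound (up to 110 uM) for 30 min at RT before bead addition.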
HP1b chromo inh – HTS for Inhibitors of HP1-beta Chromodomain Interactions with Methylated Histone Tails | AlphaScreen HP1-beta / biotin-H3K9me3 peptide binding | Potency, µM (titrated, usually from 114 µM), hits mostly inhibitors | actives 0.56% (n = 390,000); also: nearly all actives have a fitted effect of over 70% in size
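Compound inhibition of the preformed complex between 50 nM HP1-beta and 50 nM biotinylated H3K9me3 peptide was read by AlphaScreen. Buffer was PBS pH 7.4 with 0.01% Tween-20. Incubations ran 30 min at room temperature, with 10 ug/mL donor/acceptor beads.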
A number is an active result; 0 = inactive; ? = inconclusive; - = no result shown; [ ] = remark or other dose. Calls follow the shape of the dose curve; as a rule, active = well fitted curve in the direction sought with a large enough effect; inconclusive = small, poorly fitted or top-dose-only effect, or another doubt; inactive = no such curve, though single readings can be large; an effect the other way counts as inactive or inconclusive.

SMILES	Sfp inh	G9a inh	JMJD2A Tudor inh	BAZ2B inh	HP1b chromo inh
COC(=O)c1c(NC(=O)/C=C/C(=O)O)sc(C)c1-c1ccc(C)c(C)c1	0	0	0	0	0
Cc1cc(C)c(NC(=O)C(C)n2nnc3sc(-c4ccccc4)cc3c2=O)c(C)c1 (stereo not given)	-	10µM	?	?	0
N#C/C(=C(/N)Sc1ccc(N)cc1)c1ccccc1C(F)(F)F	0	-	-	-	-
CSc1nccc(-c2nn(-c3ccc(C)cc3)ccc2=O)n1	0	0	56.2µM	25.1µM	0
CN(C)c1cccc2c1c(NS(=O)(=O)c1cn(C)cn1)nn2C	32µM	8.9µM	0	0	0
O=C(NCCc1ccc(Cl)cc1)C1CCC(=O)N(C2CCCCCC2)C1 (stereo not given)	0	0	0	0	0
COc1ccc(CCn2c(NN)nc3c2c(=O)[nH]c(=O)n3C)cc1	50µM	-	0	0	0
O=C(N/N=C/c1cc(Br)c(Br)o1)c1ccc2c(c1)OCCO2	4.47µM	-	39.8µM	44.7µM	?
CCOC(=O)c1c(NC(=O)C(C)Oc2ccc(Cl)c(C)c2)sc2c1CCCC2 (stereo not given)	-	3.16µM	0	0	0
Cc1nc2ccccc2nc1N/N=C/c1ccc(O)cc1	0	-	0	?	0
Cn1cnnc1SCc1ccccc1	0	1.3µM	0	0	0
N#CCCN1CCN(C(=S)c2ccc(-c3ccc(Cl)cc3)o2)CC1	20µM	?	44.7µM	39.8µM	?
COC(=O)c1ccccc1NC(=S)NC(NC(=O)COc1ccccc1)C(Cl)(Cl)Cl (stereo not given)	0	2.24µM	0	0	0
N#Cc1ccccc1	-	0[0.501 µM]	0	0	0
COc1cc(CNCCc2ccccc2)ccc1OCc1ccc(Cl)nc1	0	0[12.7 µM]	0	0	0
Cc1ccc(OCC(=O)N2CCC(N3CCCCCC3)CC2)cc1	0	?	6.3µM	56µM	0
CCc1nn(CC(=O)NCCCN2CCOCC2)c(=O)c2cc3cc(F)ccc3n12	0	50.1µM	0	0	0
CCC1(C)CC(=O)c2c(ccc3oc(C(=O)NCc4ccccc4)c(C)c23)O1 (stereo not given)	-	0	0	0	0
Cc1cc(C)c(S(=O)(=O)N2CCOC2CNC(=O)C(=O)NCCCN2CCCC2=O)c(C)c1 (stereo not given)	0	0	0	0	0
Cc1cccc2sc(N(CCN(C)C)C(=O)C3CCN(S(=O)(=O)c4cccs4)CC3)nc12	-	31.6µM	56.2µM	50.1µM	?
O=C(Nc1ccccc1N1CCOCC1)c1ccco1	0	0	0	0	0
CC(C)Cn1c(-c2csc3c2CCCC3)n[nH]c1=S	?	8.9µM	79µM	?	0
CCOC(=O)C1CCN(C(=O)CN2C(=O)COc3ccc(C(C)(C)C)cc32)CC1	0	0	79µM	0	0
CC1CCN(CCOCCSc2ccc(Cl)cc2)CC1	0	-	7.1µM	50µM	?
Cc1onc(-c2ccccc2)c1C(=O)NC(=S)NNC(=O)c1ccccc1O	0	0	79.4µM	35.5µM	0
SMILES	Sfp inh	G9a inh	JMJD2A Tudor inh	BAZ2B inh	HP1b chromo inh
Cc1ccnc(NC(=O)COC(=O)c2ccc(F)cc2F)n1	0	0	0	0	0
NC(=O)Nn1c(CCC(=O)O)ccc1-c1ccc(Cl)cc1	0	0[12.7 µM]	0	0	0
Cc1nc(C)c(-c2ccnc(/N=C/NO)n2)s1	0	?	0	0	0
O=C(O)c1cc(S(=O)(=O)N2CCN(S(=O)(=O)c3ccc4ccccc4c3)CC2)ccc1Br	-	-	0	-	0
Cc1cc(Cl)cc(C)c1OCCCCn1ccnc1	0	32µM	?	0	0
CC(C)N1C(=O)CC(Nc2ccc(N3CCOCC3)cc2)C1=O (stereo not given)	0	?	0	0	0
Cc1c(NC(=O)CN2CCCc3ccccc32)c(=O)n(-c2ccccc2)n1C	0	0	?	0	0
O=C(NCc1n[nH]c(=S)n1Cc1ccccc1)c1ccccc1	0	0	?	0	0
Cc1cc2c(NC(=O)Nc3ccc(C(C)(C)C)cc3)cccc2nn1	?	-	?	?	0
CCOCCCn1c(=S)[nH]c2cc(C(=O)N3CCOCC3)ccc2c1=O	79µM	?	22µM	?	0
CN(C)CCN(Cc1cc2cc3c(cc2[nH]c1=O)OCO3)C(=S)NCc1ccco1	0	-	0	0	0
O=C(CNS(=O)(=O)c1ccc(Br)s1)NC1CCCc2ccccc21 (stereo not given)	0	0	0	0	0
Cc1ccc(CN2CCN(CC(=O)Nc3ccc(C)c(C)c3)S2(=O)=O)cc1	-	0	0	0	0
O=C(CSc1nnc(CNC(=O)c2ccccc2F)o1)NCc1ccccc1	0	0	0	0	0
O=S1(=O)CCC(NCC2CCCO2)C1 (stereo not given)	0	50µM	0	0	0
O=C(CSc1nnc(-c2ccco2)n1-c1ccccc1)N1CCOCC1	0	0[12.7 µM]	0	0	0
Cn1ncc(Cl)c1C(=O)N/N=C/c1cccc(OC2CSC2)c1	0	0	0	79µM	0
CSc1nc(Nc2ccc(Cl)cc2)c(C#N)c(=O)[nH]1	0	0	0	0	0
Cc1ccc(CNc2ccc(O)cc2)cc1	?	?	50.1µM	31.6µM	0
O=C(O)/C(=C\c1ccco1)NC(=O)c1cccc2ccccc12	79µM	-	89µM	?	0
Cc1ccc(S(=O)(=O)N2CCCC2C(=O)Nc2nc3c(s2)CCCC3)cc1 (stereo not given)	0	45µM	0	?	0
Oc1c(Br)cc(/C=N/n2c(-c3ccccc3)n[nH]c2=S)c(Br)c1O	0	1.8µM	-	1.8µM	-
CCOC(=O)c1c(NC(=O)COc2ccc(Cl)cc2C)sc(C(C)=O)c1C	-	0	0	0	0
CCCCCCc1c(C)nc(-n2[nH]c(C)c(CCO)c2=O)[nH]c1=O	0	0	?	0	0
Cc1cc2ncn(S(=O)(=O)c3ccc(S(=O)(=O)N4CCOCC4)cc3)c2cc1C	0	0	0	0	0
CCN(c1ccccc1)S(=O)(=O)c1ccc(OC)c(NC(=O)CCc2nc3ccccc3c(=O)[nH]2)c1	-	44.7µM	0	0	0
Cc1ccc(OCC(=O)Nc2cc3nn(-c4ccccc4)nc3cc2C)cc1	-	0	0	0	0
Cc1cccc2sc(NNC(=O)c3ccc4c(c3)OCCO4)nc12	40µM	10µM	?	?	0
S=C(Nc1ccc(Nc2ccccc2)cc1)NC1CCCCCC1	?	15.8µM	20µM	12.6µM	?
COC(=O)c1cccc(NC(=O)c2nsc3ccccc23)c1	-	4.5µM	0	0	0

Bioassay records: PubChem, National Center for Advancing Translational Sciences (NCATS)
